According to PubChem BioAssay (EPA / NIEHS):
Calls of active or inactive are those of the source. How the source made its calls: active means hit-call score of the fitted dose curve at least 0.9, where 1 is the maximum; inactive means score below 0.9.

What was measured:
Conditions in all cases: mRNA level, 48 h; actives raise or lower the signal
CYP2C9 (gene 1559) = assay: LTEA_HepaRG_CYP2C9: Life Technologies and Expression Analysis (LTEA) Assay for CYP2C9 using HepaRG (AID 2283484)
How it was run: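 HepaRG, 48 h dosing, 8-pt half-log series, top 100 uM, 0.5% DMSO vehicle. Read-out: CYP2C9 transcript by TaqMan qRT-PCR, housekeeping-normalized (ACTB/GAPDH/POLR2A). Gain or loss fitted vs DMSO baseline.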

CYP2E1 (gene 1571) = assay: LTEA_HepaRG_CYP2E1: Life Technologies and Expression Analysis (LTEA) Assay for CYP2E1 using HepaRG (AID 2283485)
How it was run: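 CYP2E1 transcript was measured by TaqMan qRT-PCR in human HepaRG cultures after 48 h chemical exposure (top 100 uM, half-log steps, 0.5% DMSO vehicle). Housekeeping-gene normalization; gain or loss fitted relative to DMSO baseline.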

CYP4A11 (gene 1579) = assay: LTEA_HepaRG_CYP4A11: Life Technologies and Expression Analysis (LTEA) Assay for CYP4A11 using HepaRG (AID 2283486)
How it was run: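 HepaRG, 48 h chem exposure, 8 conc (100 uM top, half-log), 0.5% DMSO vehicle; qRT-PCR readout, housekeeping-gene normalized; bidirectional curve fit vs DMSO baseline.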

[1] = read-out: Cytochrome P450 3A4 (Homo sapiens) (UniProt P08684); assay: LTEA_HepaRG_CYP3A4: Life Technologies and Expression Analysis (LTEA) Assay for CYP3A4 using HepaRG (AID 2283487)
How it was run: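 Differentiated HepaRG cells, plated 48 h, then dosed 48 h in serum-free induction medium with 0.5% DMSO, 8 half-log concentrations up to 100 uM, duplicate. CYP3A4 mRNA by qRT-PCR, normalized to ACTB/GAPDH/POLR2A; bidirectional fit versus DMSO.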

[2] = read-out: DNA damage-inducible transcript 3 (DDIT3), DDIT3 (gene 1649); assay: LTEA_HepaRG_DDIT3: Life Technologies and Expression Analysis (LTEA) Assay for DNA damage-inducible transcript 3 (DDIT3) using HepaRG (AID 2283488)
How it was run: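 qRT-PCR readout (Fluidigm TaqMan), housekeeping-normalized to ACTB, GAPDH, POLR2A. HepaRG cells, 48 h exposure, 8-point half-log series from 100 uM in 0.5% DMSO, duplicates. Gain or loss of signal fitted against DMSO baseline.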

[3] = read-out: Pro-epidermal growth factor (Homo sapiens) (UniProt P01133); assay: LTEA_HepaRG_EGF: Life Technologies and Expression Analysis (LTEA) Assay for Epidermal growth factor (EGF) using HepaRG (AID 2283489)
How it was run: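 HepaRG, 48 h dosing, 100 uM top, half-log x8, 0.5% DMSO. Readout: TaqMan qRT-PCR (Fluidigm array), housekeeping-normalized. Gain or loss of signal fit vs DMSO.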

[4] = read-out: Early growth response protein 1 (EGR1) transcription factor, EGR1 (gene 1958); assay: LTEA_HepaRG_EGR1: Life Technologies and Expression Analysis (LTEA) Assay for Early growth response protein 1 (EGR1) transcription factor using HepaRG (AID 2283490)
How it was run: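 HepaRG, 48 h exposure, 8-pt half-log series from 100 uM, 0.5% DMSO vehicle; EGR1 transcript by TaqMan qRT-PCR (Fluidigm array), housekeeping-normalized; bidirectional fit relative to DMSO baseline.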

[5] = read-out: Ezrin (EZR), EZR (gene 7430); assay: LTEA_HepaRG_EZR: Life Technologies and Expression Analysis (LTEA) Assay for Ezrin (EZR) using HepaRG (AID 2283491)
How it was run: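 EZR transcript levels came from Fluidigm qRT-PCR and were normalized to three housekeeping genes after 48 h chemical exposure of HepaRG cells. Dosing used an 8-point half-log series with a 100 uM top concentration in 0.5% DMSO, tested in duplicate; both directions were fitted versus vehicle.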

[6] = read-out: Cytochrome P450 3A7 (Homo sapiens) (UniProt P24462); assay: LTEA_HepaRG_CYP3A7: Life Technologies and Expression Analysis (LTEA) Assay for CYP3A7 using HepaRG (AID 2283492)
How it was run: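 Human HepaRG liver cells, 48 h post-plating, switched to serum-free induction medium and exposed in duplicate for 48 h. Dosing: 100 uM top, half-log dilutions, 8 points, 0.5% DMSO vehicle. Read-out: CYP3A7 mRNA, gain or loss fitted against DMSO baseline.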

[7] = read-out: Fatty Acid-Binding Protein 1 (FABP1), FABP1 (gene 2168); assay: LTEA_HepaRG_FABP1: Life Technologies and Expression Analysis (LTEA) Assay for Fatty Acid-Binding Protein 1 (FABP1) using HepaRG (AID 2283494)
How it was run: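 qRT-PCR readout of FABP1 transcript (normalized to three housekeeping genes) after 48 h chemical exposure of HepaRG cells; eight concentrations, half-log steps, max 100 uM, 0.5% DMSO vehicle; gain or loss fitted relative to DMSO baseline.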

[8] = read-out: Cytochrome P450 4A22 (Homo sapiens) (UniProt Q5TCH4); assay: LTEA_HepaRG_CYP4A22: Life Technologies and Expression Analysis (LTEA) Assay for Cytochrome P450 4A22 (CYP4A22) using HepaRG (AID 2283495)
How it was run: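 Readout is CYP4A22 transcript induction or loss, quantified by qRT-PCR and normalized to ACTB, GAPDH and POLR2A. Human HepaRG cells receive test chemicals for 48 h at eight half-log concentrations from 100 uM in 0.5% DMSO.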

[9] = read-out: Cytochrome P450 7A1 (Homo sapiens) (UniProt P22680); assay: LTEA_HepaRG_CYP7A1: Life Technologies and Expression Analysis (LTEA) Assay for Cytochrome P450 7A1 (CYP7A1) using HepaRG (AID 2283496)
How it was run: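 Using 0.5% DMSO as vehicle and baseline, chemicals were tested in duplicate over an 8-point range from 100 uM on HepaRG cells for 48 h; qRT-PCR signals were normalised to ACTB, GAPDH and POLR2A.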

[10] = read-out: Glutathione S-Transferase (GSTA2), GSTA2 (gene 2939); assay: LTEA_HepaRG_GSTA2: Life Technologies and Expression Analysis (LTEA) Assay for Glutathione S-Transferase (GSTA2) using HepaRG (AID 2283497)
How it was run: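 qRT-PCR readout of GSTA2 transcript, normalized to three housekeeping genes, fitted bidirectionally against 0.5% DMSO baseline. Differentiated HepaRG cells received compound for 48 h at 8 concentrations (top 100 uM, half-log steps).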

[11] = read-out: Glutamate-cysteine ligase catalytic (GCLC), GCLC (gene 2729); assay: LTEA_HepaRG_GCLC: Life Technologies and Expression Analysis (LTEA) Assay for Glutamate-cysteine ligase catalytic (GCLC) using HepaRG (AID 2283498)
How it was run: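 HepaRG, 48 h exposure, 8-pt half-log series from 100 uM, 0.5% DMSO vehicle; TaqMan qRT-PCR for GCLC mRNA, housekeeping-normalized; bidirectional curve fit vs DMSO baseline.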

[12] = read-out: growth arrest and DNA damage 45 (GADD45G), GADD45G (gene 10912); assay: LTEA_HepaRG_GADD45G: Life Technologies and Expression Analysis (LTEA) Assay for growth arrest and DNA damage 45 (GADD45G) using HepaRG (AID 2283499)
How it was run: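 Gain or loss of GADD45G mRNA, quantified by TaqMan qRT-PCR against three housekeeping genes, is fitted in both directions relative to 0.5% DMSO. Human HepaRG cultures receive test chemical for 48 h at up to 100 uM.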

[13] = read-out: Glutamate-cysteine ligase regulatory (GCLM), GCLM (gene 2730); assay: LTEA_HepaRG_GCLM: Life Technologies and Expression Analysis (LTEA) Assay for Glutamate-cysteine ligase regulatory (GCLM) using HepaRG (AID 2283500)
How it was run: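 HepaRG, 48 h dosing, 100 uM top, half-log x8, 0.5% DMSO vehicle. Readout: GCLM mRNA by TaqMan qRT-PCR, housekeeping-normalized (ACTB/GAPDH/POLR2A). Curves fit bidirectionally vs DMSO baseline.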

[14] = read-out: Glutathione S-transferase M3 (GSTM3), GSTM3 (gene 2947); assay: LTEA_HepaRG_GSTM3: Life Technologies and Expression Analysis (LTEA) Assay for Glutathione S-transferase M3 (GSTM3) using HepaRG (AID 2283501)
How it was run: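 HepaRG, plated 48 h, then serum-free induction medium; test chemical 48 h, duplicate; 100 uM top, half-log x8, 0.5% DMSO. Read-out: GSTM3 mRNA (TaqMan qRT-PCR, Fluidigm array). Bidirectional fit vs DMSO.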

[15] = read-out: Heat shock 70 kDa protein 1 (HSPA1A), gene 3303; assay: LTEA_HepaRG_HSPA1A: Life Technologies and Expression Analysis (LTEA) Assay for Heat shock 70 kDa protein 1 (HSPA1A) using HepaRG (AID 2283502)
How it was run: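 HepaRG, 48 h exposure, 8-pt half-log CRC from 100 uM in 0.5% DMSO, duplicates. Readout: TaqMan qRT-PCR of HSPA1A mRNA, housekeeping-normalized (ACTB/GAPDH/POLR2A). Bidirectional fit vs 0.5% DMSO baseline.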

[16] = read-out: Hypoxia-inducible factor 1-alpha (Homo sapiens) (UniProt Q16665); assay: LTEA_HepaRG_HIF1A: Life Technologies and Expression Analysis (LTEA) Assay for Hypoxia-inducible factor 1 (HIF1A) Trancription factor using HepaRG (AID 2283503)
How it was run: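 Gain- or loss-of-signal HIF1A mRNA changes are fitted against a DMSO baseline. HepaRG cultures receive eight concentrations, highest 100 uM, for 48 h in serum-free induction medium with 0.5% DMSO.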

CYP3A5 (gene 1577) = assay: LTEA_HepaRG_CYP3A5: Life Technologies and Expression Analysis (LTEA) Assay for CYP3A5 using HepaRG (AID 2283493)
How it was run: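 qRT-PCR read-out: CYP3A5 transcript in HepaRG lysates, housekeeping-normalized (ACTB/GAPDH/POLR2A), fitted bidirectionally against 0.5% DMSO baseline. Exposure 48 h, eight half-log concentrations up to 100 uM, duplicates.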

Measured: AC50

Sequence of Cytochrome P450 3A4 (Homo sapiens) (P08684 whole entry, looked up): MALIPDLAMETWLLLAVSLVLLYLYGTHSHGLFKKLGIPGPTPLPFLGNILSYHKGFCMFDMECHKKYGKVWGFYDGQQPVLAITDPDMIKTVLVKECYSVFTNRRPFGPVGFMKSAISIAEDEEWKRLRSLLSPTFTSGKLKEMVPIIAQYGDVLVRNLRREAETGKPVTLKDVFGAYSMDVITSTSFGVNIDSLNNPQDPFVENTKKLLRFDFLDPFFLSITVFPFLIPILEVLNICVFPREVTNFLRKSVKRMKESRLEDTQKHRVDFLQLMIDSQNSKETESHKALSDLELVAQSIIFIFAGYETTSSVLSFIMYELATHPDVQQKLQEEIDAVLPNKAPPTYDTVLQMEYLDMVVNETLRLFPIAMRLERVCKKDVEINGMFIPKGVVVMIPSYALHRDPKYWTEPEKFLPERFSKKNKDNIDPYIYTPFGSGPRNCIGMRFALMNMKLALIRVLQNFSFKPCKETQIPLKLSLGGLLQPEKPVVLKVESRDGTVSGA
Sequence of Cytochrome P450 3A7 (Homo sapiens) (P24462 whole entry, looked up): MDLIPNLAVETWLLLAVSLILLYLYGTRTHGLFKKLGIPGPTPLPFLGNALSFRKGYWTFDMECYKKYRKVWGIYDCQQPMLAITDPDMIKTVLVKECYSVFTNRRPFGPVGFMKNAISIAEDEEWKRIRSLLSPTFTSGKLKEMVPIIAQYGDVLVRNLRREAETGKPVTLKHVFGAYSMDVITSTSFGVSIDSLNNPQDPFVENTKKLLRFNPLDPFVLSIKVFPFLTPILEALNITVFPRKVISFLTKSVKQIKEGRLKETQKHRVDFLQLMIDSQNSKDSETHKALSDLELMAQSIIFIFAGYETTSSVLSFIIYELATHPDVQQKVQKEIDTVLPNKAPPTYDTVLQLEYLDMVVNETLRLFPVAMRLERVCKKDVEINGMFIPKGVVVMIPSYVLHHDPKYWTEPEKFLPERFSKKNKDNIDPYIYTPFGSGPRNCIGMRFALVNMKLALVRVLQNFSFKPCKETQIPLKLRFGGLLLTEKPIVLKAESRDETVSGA
Sequence of Hypoxia-inducible factor 1-alpha (Homo sapiens) (Q16665 whole entry, looked up): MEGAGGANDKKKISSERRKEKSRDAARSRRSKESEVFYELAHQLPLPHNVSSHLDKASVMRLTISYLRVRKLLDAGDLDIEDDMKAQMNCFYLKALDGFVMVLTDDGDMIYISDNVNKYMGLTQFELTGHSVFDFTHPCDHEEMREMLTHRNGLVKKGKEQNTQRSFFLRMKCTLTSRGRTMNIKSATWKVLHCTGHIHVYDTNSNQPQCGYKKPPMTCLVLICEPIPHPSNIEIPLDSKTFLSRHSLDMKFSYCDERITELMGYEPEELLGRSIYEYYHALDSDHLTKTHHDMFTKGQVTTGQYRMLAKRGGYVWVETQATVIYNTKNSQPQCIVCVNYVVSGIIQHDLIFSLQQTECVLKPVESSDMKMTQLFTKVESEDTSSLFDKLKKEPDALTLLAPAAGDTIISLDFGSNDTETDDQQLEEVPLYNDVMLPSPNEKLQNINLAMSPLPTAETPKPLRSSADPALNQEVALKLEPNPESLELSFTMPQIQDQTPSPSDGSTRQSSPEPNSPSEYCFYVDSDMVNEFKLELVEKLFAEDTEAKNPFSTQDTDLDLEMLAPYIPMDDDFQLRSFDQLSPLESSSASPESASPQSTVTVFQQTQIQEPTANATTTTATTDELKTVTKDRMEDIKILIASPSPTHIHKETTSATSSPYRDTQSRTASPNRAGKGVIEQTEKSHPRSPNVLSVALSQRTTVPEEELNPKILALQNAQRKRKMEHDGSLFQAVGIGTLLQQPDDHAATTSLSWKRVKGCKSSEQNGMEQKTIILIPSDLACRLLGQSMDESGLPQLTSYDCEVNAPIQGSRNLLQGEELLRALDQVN

CCOC(=O)C(C)Oc1ccc(Oc2cnc3cc(Cl)ccc3n2)cc1 (stereo unspecified)
inactive: CYP2C9 (gene 1559) | [1] | [2] | [3] | [4] | [5] | [11] | [12] | [13] | [14] | [15] | [16]
active: CYP2E1 (gene 1571) 20 µM | CYP4A11 (gene 1579) 43 µM | [6] 0.571 µM | [7] 0.388 µM | [8] 43 µM | [9] 9.27 µM | [10] 15 µM

CSC(=O)c1cccc2nnsc12
inactive: CYP2C9 (gene 1559) | CYP2E1 (gene 1571) | CYP4A11 (gene 1579) | [1] | [2] | [3] | [4] | [5] | [6] | CYP3A5 (gene 1577) | [7] | [8] | [9] | [10] | [11] | [12] | [13] | [14] | [15] | [16]

CC(=O)[C@H]1CC[C@H]2[C@@H]3CCC4=CC(=O)CC[C@]4(C)[C@H]3CC[C@]12C
inactive: [5] | [13]
active: CYP2C9 (gene 1559) 38.5 µM | CYP2E1 (gene 1571) 25.7 µM | CYP4A11 (gene 1579) 31.1 µM | [1] 36 µM | [2] 27.2 µM | [3] 82 µM | [4] 50 µM | [6] 30.1 µM | [7] 35.8 µM | [8] 31.1 µM | [9] 26.8 µM | [10] 34.5 µM | [12] 23 µM | [14] 93.1 µM | [15] 70.2 µM

c1ccc(Nc2ccccc2)cc1
inactive: CYP2E1 (gene 1571) | CYP4A11 (gene 1579) | [1] | [2] | [3] | [4] | [5] | [6] | [7] | [8] | [9] | [10] | [11] | [12] | [13] | [14] | [15] | [16]

CCCCC(CC)COC(=O)c1ccccc1C(=O)O (stereo unspecified)
inactive: CYP2C9 (gene 1559) | [2] | [3] | [4] | [5] | [7] | [8] | [10] | [11] | [12] | [13] | [14] | [15] | [16]
active: CYP2E1 (gene 1571) 76.7 µM | CYP4A11 (gene 1579) 50.8 µM | [9] 50.8 µM

COCCO
inactive: CYP2C9 (gene 1559) | CYP2E1 (gene 1571) | CYP4A11 (gene 1579) | [1] | [2] | [4] | [5] | [6] | [7] | [10] | [12] | [13] | [14] | [15] | [16]
